A selection: hits, their analogues and other compounds. The true share with any hit is near 3.5%.
GPR151 activ – human GPR151 activation. PathHunter beta-arrestin GPR151 cells, luminescence. activation, % at 11.2 µM. actives 1% (n = 650,000). Q8TDV0; in the data active = activation above about 4.9%;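 also: 0% = median of compound wells and 100% = cells with positive control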
MITF inh – inhibitors of human MITF | O75030 | AlphaScreen MITF homodimerization, bead proximity signal | inhibition, % at 2.6 µM | actives 0.91% (n = 650,000); in the data active = inhibition above about 50%;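 also: 0% = vehicle wells with protein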
TEAD-YAP block – TEAD-YAP interaction inhibition; HEK-TIYL cells, TEAD-Gal4/YAP UAS-luciferase luminescence; inhibition, % at 9.12 µM; actives 1.4% (n = 640,000); AID 1259422; in the data active = inhibition above about 32%;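 also: 0% = median of test compound wells and 100% = reference inhibitor wells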
FBW7 activator – human FBW7 E3 ligase activation, primary screen; Q969H0; AlphaScreen FBW7–phospho-cyclin E peptide binding, activator screen; normalized activity (activation), % at 26.1 µM; actives 0.13% (n = 650,000); in the data active = normalized activity above about 1.9%;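 also: purified mutant Fbw7 with reduced substrate affinity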
Target sequence (Q969H0 whole entry, looked up): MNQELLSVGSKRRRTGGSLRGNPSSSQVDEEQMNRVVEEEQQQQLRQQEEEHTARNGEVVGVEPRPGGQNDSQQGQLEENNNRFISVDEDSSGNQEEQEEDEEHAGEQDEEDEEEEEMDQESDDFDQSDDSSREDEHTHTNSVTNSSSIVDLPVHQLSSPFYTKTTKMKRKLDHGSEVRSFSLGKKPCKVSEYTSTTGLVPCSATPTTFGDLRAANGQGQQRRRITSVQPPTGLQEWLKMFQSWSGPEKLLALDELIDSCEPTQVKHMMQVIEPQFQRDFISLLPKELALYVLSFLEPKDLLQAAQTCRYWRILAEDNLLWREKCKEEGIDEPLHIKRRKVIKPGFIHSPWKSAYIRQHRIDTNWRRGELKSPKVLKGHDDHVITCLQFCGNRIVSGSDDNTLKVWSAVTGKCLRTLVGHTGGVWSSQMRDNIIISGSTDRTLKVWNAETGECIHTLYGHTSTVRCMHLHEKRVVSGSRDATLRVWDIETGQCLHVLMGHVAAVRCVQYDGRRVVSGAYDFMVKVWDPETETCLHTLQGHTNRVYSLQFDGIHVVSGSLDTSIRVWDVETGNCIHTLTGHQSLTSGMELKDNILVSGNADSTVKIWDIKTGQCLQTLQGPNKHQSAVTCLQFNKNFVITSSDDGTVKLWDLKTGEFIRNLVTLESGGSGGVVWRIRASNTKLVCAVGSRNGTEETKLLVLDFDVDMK
GPR151 confirm – confirmation of human GPR151 activators; shares compounds with GPR151 activ; GPR151 PathHunter beta-arrestin cells, luminescence, 90 min; % of EA-reagent control over plate median; activation, % at 11.2 µM; 6,700 tested, under 10 active; AID 1508609;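 active = mean percent activation across replicates above the confirmation screen cutoff of 4.91%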
GPR119 counter – activates human GPR119 in a GPR151 counter-screen. shares compounds with GPR151 activ. GPR119 PathHunter beta-arrestin cells, luminescence, 90 min; 0 = compound-well median, 100 = enzyme-acceptor control. activation, % at 11.2 µM. actives 0.3% (n = 6,700);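 active = mean percent activation in the counterscreen above 29.09%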;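 also: counterscreen on off-target GPR119 to flag nonselective hits from the GPR151 activator screen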
* marks the source's active call; other numbers are inactive results.

What do the screens show for `COc1ccccc1N1CCN(C(=O)CN(c2cc(C)cc(C)c2)S(C)(=O)=O)CC1`?
GPR151 activ: 6.4*; MITF inh: 15.4; TEAD-YAP block: 5.9; FBW7 activator: 0.1; GPR151 confirm: -0.1; GPR119 counter: -0.2

What do the screens show for `C(=C\c1nnc2c3ccccc3ncn12)/c1ccccc1`?
GPR151 activ: -1.1; MITF inh: 6.2; TEAD-YAP block: 11.9; FBW7 activator: 0.1

How did Cc1ccc(C(=O)Nc2ccccc2C(=O)NC(C)C)cc1[N+](=O)[O-] do in these assays?
GPR151 activ: -2.2; MITF inh: -75.1; TEAD-YAP block: -12.2; FBW7 activator: -0.2

How did C=CCOc1ccc(/C=N/NC(=O)CSc2nc(C)cc(C)n2)cc1OCC do in these assays?
GPR151 activ: 11.5*; MITF inh: 11.6; TEAD-YAP block: 4.1; FBW7 activator: 0.5; GPR151 confirm: 0.7; GPR119 counter: 4.2

Results for O=C(C[n+]1cccc2ccccc21)c1ccc(Br)cc1 ?
GPR151 activ: 15.3*; MITF inh: -5.1; TEAD-YAP block: -2.1; FBW7 activator: -0.1; GPR151 confirm: -0.2; GPR119 counter: -2.0

Results for Cc1cc(NC(=O)C(C)N(c2ccc(Cl)cc2)S(C)(=O)=O)ccc1Br (configuration not stated) ?
GPR151 activ: 6.4*; MITF inh: 10.2; TEAD-YAP block: -0.7; FBW7 activator: 0.1; GPR151 confirm: 0.4; GPR119 counter: 6.0

Results for Oc1ccc(-c2cn3ccccc3n2)cc1O ?
GPR151 activ: -4.8; MITF inh: 9.4; TEAD-YAP block: -30.7; FBW7 activator: 0.0

How did O=C(NCCCCc1ccccc1)c1cc([N+](=O)[O-])cc([N+](=O)[O-])c1 do in these assays?
GPR151 activ: 11.4*; MITF inh: 17.1; TEAD-YAP block: 7.9; FBW7 activator: 0.1; GPR151 confirm: 1.0; GPR119 counter: 10.8

How did CCOC(=O)c1sc2ncn(Cc3ccc(C(F)(F)F)cc3)c(=O)c2c1C do in these assays?
GPR151 activ: 6.2*; MITF inh: 8.7; TEAD-YAP block: -2.8; FBW7 activator: 0.0; GPR151 confirm: 0.7; GPR119 counter: 10.8

What do the screens show for `CC(=O)Nc1ccc(C(=O)NCCNC(=O)Cc2ccc(F)cc2)cc1`?
GPR151 activ: 5.5*; MITF inh: -9.7; TEAD-YAP block: -7.2; FBW7 activator: -0.1; GPR151 confirm: 0.7; GPR119 counter: 1.0

What do the screens show for `Cc1cccc(-n2ncc3c(Nc4ccc(C)cc4C)ncnc32)c1`?
GPR151 activ: 0.1; MITF inh: 8.2; TEAD-YAP block: -26.6; FBW7 activator: 0.0

What do the screens show for `Cc1cc(Nc2ccc(N3CCOCC3)cc2)nc(NCc2cccnc2)n1`?
GPR151 activ: 5.4*; MITF inh: 2.4; TEAD-YAP block: 21.9; FBW7 activator: 0.0; GPR151 confirm: 1.4; GPR119 counter: -1.8

What do the screens show for `O=C(NCCCC1CCCC1)c1cc(COc2cccc3cnccc23)on1`?
GPR151 activ: 5.2*; MITF inh: -2.6; TEAD-YAP block: 12.5; FBW7 activator: 0.3; GPR151 confirm: -0.2; GPR119 counter: -11.3

How did COc1cccc(NC(=O)c2cc(=O)c3ccccc3o2)c1 do in these assays?
GPR151 activ: 4.9*; MITF inh: 1.3; TEAD-YAP block: -39.6; FBW7 activator: -0.3; GPR151 confirm: 0.1; GPR119 counter: 1.0

Results for CCCNc1ccnc(Nc2ccccc2)n1 ?
GPR151 activ: 1.0; MITF inh: 13.1; TEAD-YAP block: -31.0; FBW7 activator: -0.1

How did CCCCCN1C2=C(C(=O)CC(C)(C)C2)C(c2ccc(OC)cc2)C2=C1CC(C)(C)CC2=O do in these assays?
GPR151 activ: 0.3; MITF inh: 11.8; TEAD-YAP block: -4.9; FBW7 activator: 1.3

What do the screens show for `CC(C)CS(=O)(=O)Nc1ccc2c(c1)CCCN2S(=O)(=O)c1ccc(F)cc1`?
GPR151 activ: 5.2*; MITF inh: -4.0; TEAD-YAP block: -9.9; FBW7 activator: -0.1; GPR151 confirm: 0.0; GPR119 counter: -1.7

What do the screens show for `Cc1cc(C)nc(SCc2nc3ccccc3n2Cc2ccccc2)n1`?
GPR151 activ: -1.9; MITF inh: 10.1; TEAD-YAP block: -7.4; FBW7 activator: -0.1

How did COc1ccc(-n2c(C)cc(/C=c3\sc4nc5ccccc5n4c3=O)c2C)cc1 do in these assays?
GPR151 activ: -1.0; MITF inh: 1.6; TEAD-YAP block: 12.2; FBW7 activator: 0.4

How did CC(C)c1ccc(NC(=O)C2C3C=CC4(O3)C2C(=O)N(CCCN2CCOCC2)C4C(=O)NC2CCCCC2)cc1 (configuration not stated) do in these assays?
GPR151 activ: 5.5*; MITF inh: -8.4; TEAD-YAP block: 3.5; FBW7 activator: -0.4; GPR151 confirm: 0.8; GPR119 counter: 11.8

How did COCc1ccc(C(=O)Nc2cc(C)nc3c(F)cc(F)cc23)o1 do in these assays?
GPR151 activ: -0.4; MITF inh: -8.0; TEAD-YAP block: 28.8; FBW7 activator: -0.2

How did O=c1[nH]c2sc3c(c2c(=O)n1-c1ccccc1)CCCC3 do in these assays?
GPR151 activ: -0.1; MITF inh: 2.7; TEAD-YAP block: 6.5; FBW7 activator: 0.1

What do the screens show for `O=C(CSc1nc2[nH]ncc2c(=O)n1-c1cccc(C(F)(F)F)c1)Nc1ccc2c(c1)OCCO2`?
GPR151 activ: 0.0; MITF inh: 8.4; TEAD-YAP block: 27.1; FBW7 activator: -0.2

How did CC1Sc2cc(S(=O)(=O)C(C)CC(=O)NC3CCCCCCC3)ccc2NC1=O (configuration not stated) do in these assays?
GPR151 activ: 2.0; MITF inh: -0.2; TEAD-YAP block: 22.4; FBW7 activator: 0.2

What do the screens show for `COC(=O)c1ccc(NC(=O)Cn2cnc3c(cnn3-c3cccc(C)c3C)c2=O)cc1`?
GPR151 activ: 8.8*; MITF inh: 0.5; TEAD-YAP block: 8.6; FBW7 activator: 0.0; GPR151 confirm: 0.9; GPR119 counter: 9.0

What do the screens show for `COc1cc(/C=C(/C#N)C(=O)NCC2CCCO2)ccc1OCc1ccc(C(=O)O)cc1` (configuration not stated)?
GPR151 activ: 1.9; MITF inh: 4.7; TEAD-YAP block: -13.6; FBW7 activator: -0.1

How did CC12CC3CC(C1)CC(NC(=O)c1ccc(Cl)cc1Cl)(C3)C2 do in these assays?
GPR151 activ: 5.0*; MITF inh: 6.2; TEAD-YAP block: -9.0; FBW7 activator: 0.0; GPR151 confirm: -0.1; GPR119 counter: -4.9

Results for Cc1ccc(NC(=O)C2C3C=CC4(O3)C2C(=O)N(CCC2=CCCCC2)C4C(=O)NC2CCCCC2)cc1Cl (configuration not stated) ?
GPR151 activ: 5.8*; MITF inh: -21.9; TEAD-YAP block: -0.8; FBW7 activator: 0.0; GPR151 confirm: -0.5; GPR119 counter: -7.7

What do the screens show for `COc1cccc(OC)c1C(=O)Nc1ncc([N+](=O)[O-])s1`?
GPR151 activ: 5.7*; MITF inh: 10.6; TEAD-YAP block: 4.9; FBW7 activator: -0.1; GPR151 confirm: -0.3; GPR119 counter: -8.8
